From PubChem BioAssay (NCI) come the findings set out here.

Test systems include NCI-H23 lung; NCI-H226 lung; NCI-H322M lung; HOP-62 NSCLC; NCI-H460 lung; HOP-92 NSCLC; NCI-H522 lung; A549/ATCC NSCLC; 786-0 renal; COLO 205 colon; DU-145 prostate; K-562 leukemia; MALME-3M melanoma; MDA-MB-231 breast; RXF 393 renal; SF-268 CNS; SF-295 CNS; SF-539 CNS; UACC-257 melanoma; M14 melanoma.
Assay in all cases: NCI-60 one-dose screen, 48 h (100 = growth as untreated, 0 = no growth, -100 = all killed)
Common to all, as to conditions: 10 µM unless noted

About 83,000 compounds went through this panel and 20% of them were active in at least one assay; those are over-represented in the sample as a whole.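 Method: cells in 96-well plates; compound added at one concentration; 48 h incubation; percent growth measured; values under 10 scored active.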 Unmarked numbers belong to inactive results. Active and inactive are the calls of the source.

Take `O=C1CCCC=CC[C@H]2C=C(Cl)C(=O)C2=CC[C@H](CCCCC(F)(F)F)OC(=O)CCCC=CC[C@H]2C=C(Cl)C(=O)C2=CC[C@H](CCCCC(F)(F)F)OC(=O)CCCC=CC[C@H]2C=C(Cl)C(=O)C2=CC[C@H](CCCCC(F)(F)F)O1`: the growth was 65.2% [6.25 µM] with NCI-H23 lung; 113% [6.25 µM] in the experiment with NCI-H226 lung; 99.1% [6.25 µM] in the experiment with NCI-H322M lung; 85.9% [6.25 µM] in the experiment on HOP-62 NSCLC; 89.6% [6.25 µM] with NCI-H460 lung; 126% [6.25 µM] with HOP-92 NSCLC. The growth was 34.4% [6.25 µM] in the experiment with NCI-H522 lung; 93.7% [6.25 µM] in the experiment with A549/ATCC NSCLC; 108% [6.25 µM] in the experiment with 786-0 renal; 80% [6.25 µM] in the experiment with COLO 205 colon; 62.4% [6.25 µM] in the experiment on DU-145 prostate; 32.1% [6.25 µM] in the experiment with K-562 leukemia. Moreover, the growth in the experiment with MALME-3M melanoma is 106% [6.25 µM]; with MDA-MB-231 breast, 51.5% [6.25 µM]; in the experiment with RXF 393 renal it was 86% [6.25 µM]; with SF-268 CNS it was 82.8% [6.25 µM]; with SF-295 CNS it was 107% [6.25 µM]; in the experiment on SF-539 CNS it was 93% [6.25 µM]. Besides, the results for the growth with UACC-257 melanoma and in the experiment with M14 melanoma were 79.3% [6.25 µM] and 59.5% [6.25 µM], respectively.

As to `CN1CCN(CC#CCn2c3c(c4ccccc42)C[C@]2(C)[C@H]4CC[C@@H]5[C@H]6[C@H]7OC(=O)[C@@]6(CCC7(C)C)CC[C@@]5(C)[C@]4(C)CC[C@H]2C3(C)C)CC1`, the growth is 92.7% with NCI-H23 lung; 91.6% with NCI-H226 lung; 106% with NCI-H322M lung; 95.2% in the experiment on HOP-62 NSCLC; 98.6% in the experiment on NCI-H460 lung; 67.4% in the experiment on HOP-92 NSCLC. The growth in the experiment with NCI-H522 lung was 102%; in the experiment with A549/ATCC NSCLC, 58.6%; in the experiment on 786-0 renal it was 107%; in the experiment with COLO 205 colon, 108%; with DU-145 prostate, 35.4%; in the experiment with K-562 leukemia, 12.7%. Further, the growth in the experiment with MALME-3M melanoma was 113%; with MDA-MB-231 breast, 42.7%; with RXF 393 renal, 67.1%; with SF-268 CNS, 92.9%; in the experiment on SF-295 CNS it was 104%; in the experiment on SF-539 CNS it was 89.1%. Moreover, the figures for the growth in the experiment with UACC-257 melanoma and with M14 melanoma were 109% and 80.9%, respectively.

With `CC(C)C[C@@H](NC(=O)[C@@H](Cc1ccccc1)NC(=O)c1cnccn1)B1O[C@H]2[C@H](O)[C@@H](C(=O)NCCCC[C@@H]3NC(=O)[C@@H](Cc4ccccc4)NC(=O)[C@H](CC(=O)O)NC(=O)CNC(=O)[C@H](CCCN=C(N)N)NC3=O)O[C@@H](CN)[C@H]2O1`, the growth is -29.2% (active) in the experiment with NCI-H23 lung; -45.8% (active) with NCI-H226 lung; 6.41% (active) in the experiment with NCI-H322M lung; -50.5% (active) in the experiment with HOP-62 NSCLC; -44.6% (active) in the experiment with NCI-H460 lung; -70.4% (active) in the experiment on HOP-92 NSCLC. The growth in the experiment on NCI-H522 lung is -67.9% (active); in the experiment on A549/ATCC NSCLC, -55.2% (active); in the experiment on 786-0 renal, -12.8% (active); in the experiment on COLO 205 colon, -81.1% (active); in the experiment on DU-145 prostate, -8.32% (active); with K-562 leukemia, 2.76% (active). The growth in the experiment with MALME-3M melanoma was -20.6% (active); with MDA-MB-231 breast, -9.73% (active); in the experiment with RXF 393 renal, -85.9% (active); with SF-268 CNS, -37.1% (active); in the experiment with SF-295 CNS, -73.5% (active); in the experiment on SF-539 CNS, -31.9% (active). Besides, the figures for the growth with UACC-257 melanoma and in the experiment on M14 melanoma were -28% (active) and -0.783% (active), respectively.

As to `COc1cc(/C=C/c2cc(/C=C/c3ccc(O)c(OC)c3)n(-c3ccccc3)c(=O)n2)ccc1O`, the growth in the experiment with NCI-H23 lung is 78.4%; in the experiment with NCI-H226 lung it was 80.2%; with NCI-H322M lung it was 86.8%; in the experiment on HOP-62 NSCLC it was 85.8%; in the experiment on NCI-H460 lung, 91%; with HOP-92 NSCLC, 78.8%. Also, the growth is 68.2% in the experiment with NCI-H522 lung; 90.6% with A549/ATCC NSCLC; 85.1% in the experiment with 786-0 renal; 71.3% in the experiment on COLO 205 colon; 86.7% with DU-145 prostate; 53.9% with K-562 leukemia. Further, the growth in the experiment on MALME-3M melanoma is 90.4%; with MDA-MB-231 breast, 61.4%; with RXF 393 renal it was 68.3%; in the experiment on SF-268 CNS, 72.3%; in the experiment with SF-295 CNS, 88%; with SF-539 CNS it was 79.5%. Further, the growth in the experiment with UACC-257 melanoma was 88.9%.

Consider `C=C(C)[C@@H]1CC[C@]2(C(=O)O)CC[C@]3(C)[C@H](CC[C@@H]4[C@@]5(C)C/C(=C/c6ccc(OC)cc6)C(=O)C(C)(C)[C@@H]5CC[C@]43C)[C@@H]12`, for which the growth was 8.25% (active) in the experiment on NCI-H23 lung; 25% in the experiment with NCI-H226 lung; 30.4% with NCI-H322M lung; 23.8% with HOP-62 NSCLC; 1.81% (active) with NCI-H460 lung; 18.9% in the experiment on HOP-92 NSCLC. For the same molecule, the growth with NCI-H522 lung was 12.7%; with A549/ATCC NSCLC, 16.8%; with 786-0 renal, 25.1%; with COLO 205 colon it was 2.57% (active); with DU-145 prostate, 34.4%; in the experiment on K-562 leukemia, 15.6%. Further, the growth is 42.2% in the experiment with MALME-3M melanoma; 32.4% with MDA-MB-231 breast; 43.9% with RXF 393 renal; 38.8% in the experiment with SF-268 CNS; 11.9% with SF-295 CNS; 22.1% with SF-539 CNS. Besides, the growth with UACC-257 melanoma is 31.1%.

As for `COc1cc2nc(Cl)nc(Nc3cccc(C(=O)/C=C/c4ccc(Cl)cc4)c3)c2cc1OC`, the growth in the experiment on NCI-H23 lung is 80.9%; in the experiment with NCI-H226 lung, 88.1%; with NCI-H322M lung it was 83.1%; with HOP-62 NSCLC, 86.8%; with NCI-H460 lung, 91.3%; in the experiment on HOP-92 NSCLC it was 78.3%. Moreover, the growth in the experiment with NCI-H522 lung was 77.6%; in the experiment with A549/ATCC NSCLC, 78.2%; in the experiment on 786-0 renal it was 64.8%; in the experiment with COLO 205 colon, 86.9%; in the experiment on DU-145 prostate it was 88.2%; with K-562 leukemia, 11.3%. Further, the growth is 88.2% with MALME-3M melanoma; 73.7% with MDA-MB-231 breast; 62.7% in the experiment on RXF 393 renal; 85.7% in the experiment on SF-268 CNS; 80.6% in the experiment on SF-295 CNS; 50% in the experiment with SF-539 CNS. In addition, the results for the growth with UACC-257 melanoma and with M14 melanoma were 94% and 70.2%, respectively.

`C=COCCCCCCCCCCCCCCCCCC`: the growth in the experiment with NCI-H23 lung was 101%; in the experiment with NCI-H226 lung it was 104%; in the experiment on NCI-H322M lung it was 137%; with HOP-62 NSCLC it was 108%; in the experiment with NCI-H460 lung it was 107%; with HOP-92 NSCLC, 75.6%. The growth in the experiment with NCI-H522 lung was 97.5%; in the experiment on A549/ATCC NSCLC, 79.5%; in the experiment on 786-0 renal it was 102%; with COLO 205 colon, 104%; in the experiment on DU-145 prostate, 106%; in the experiment with K-562 leukemia it was 119%. Also, the growth in the experiment with MALME-3M melanoma is 109%; with MDA-MB-231 breast, 90.4%; with RXF 393 renal it was 119%; in the experiment on SF-268 CNS, 101%; in the experiment on SF-295 CNS, 118%; with SF-539 CNS it was 96.4%. Further, in the experiment with UACC-257 melanoma, the growth is 92.2%.
